The nature of this experiment: qHTS profiling of the MIPE4 collection as inhibitors of Plasmodium falciparum (HB3) proliferation (AID 743347).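 Further: plate controls were DMSO vehicle wells for no effect and artemisinin wells for full effect.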 The conditions noted are these: P. falciparum HB3 in erythrocytes, SYBR Green DNA, 72 h; at 28.5 µM (top of the series) unless noted. The source says: Plasmodium falciparum is a virulent malarial parasite that kills 1-2 million people worldwide each year. Transmitted by mosquitoes, the sporozoite form of the parasite enters the blood stream to infect hepatocytes, where they become merozoites that infect red blood cells (erythrocytes). Within erythrocytes, merozoites begin a […] cycle of growth and division, after which the parasite is released to infect new red blood cells. Gametocytes, which form within erythrocytes as well, circulate in the bloodstream and are ingested by the mosquito, thereby completing the life cycle. To profile malarial isolates for differential chemical responses and to identify inhibitors of malarial growth, an assay that measures P. falciparum growth and replication within erythrocytes was employed. This assay uses a DNA binding fluorescent dye (SYBR Green) to detect parasite DNA following cell lysis. Because mature erythrocytes lack DNA, only Plasmodium-derived DNA is detected.
The SYBR Green viability assay was adapted from a method described previously (Plouffe et al., 2008). For screening 3 ul culture medium was dispensed into 1536 well black clear bottom plates (Aurora Biotechnologies) using a Multidrop Combi (Thermo Fisher Scientific Inc.), 23 nL compounds in DMSO were added by a pin tool (Kalypsys), and 5 ul of erythrocytes infected with P. falciparum (0.3% parasitemia, 2.5% hematocrit final concentration) were added. The plates were incubated at 37 C in a humidified incubator in 5% CO2 for 72 h, and 2 ul lysis buffer (20 mM Tris HCl, 10 mM EDTA, 0.16% saponin, 1.6% triton X, 10X SYBR Green I supplied as 10,000X […] by Invitrogen) was added to each well. The plates were mixed for 25 sec with gentle shaking and incubated overnight at room temperature in the dark. The following morning, fluorescence intensity at 485(14) nm excitation and 535(25) nm emission wavelengths was measured on an EnVision (Perkin Elmer) plate reader. Plate reads were normalized relative to the control inhibitor (0.29 uM artemisinin) and vehicle (DMSO) wells present on each plate and then corrected by an algorithm using vehicle-only control plates at the beginning and end of the compound plate stack.
On the technique in general: Quantitative high-throughput screening tests each substance at several concentrations.
`CCc1cc(Nc2nccc(-c3c(-c4ccc(OC)c(C(=O)Nc5c(F)cccc5F)c4)nc4ccccn34)n2)c(OC)cc1N1CCC(N2CCN(S(C)(=O)=O)CC2)CC1`: the growth, % of control came out at 4.27%.

The compound `Nc1cccc(S(=O)(=O)N2CCCN(S(=O)(=O)c3ccc4c(c3)OCCO4)CC2)c1` had a growth, % of control of 586%.

In turn, `CC(=O)Oc1ccccc1C(=O)O` had a growth, % of control of 94.6%.

Take `COc1cc(Nc2ncc3c(n2)-c2ccc(Cl)cc2C(c2c(F)cccc2OC)=NC3)ccc1C(=O)O`: the growth, % of control was found to be 30.2%.

For `COc1ccc(-c2ccc3c(N4CCOC[C@H]4C)nc(N4CCOC[C@H]4C)nc3n2)cc1CO`, the growth, % of control came to 7.68%.

As for `CN([C@@H](Cc1ccc(OS(=O)(=O)c2cccc3cnccc23)cc1)C(=O)N1CCN(c2ccccc2)CC1)S(=O)(=O)c1cccc2cnccc12`, the growth, % of control worked out at 4.99%.

`COc1c(Cl)cc2c([nH]c3cnccc32)c1NC(=O)c1cccnc1C` came in with a growth, % of control of 4.33%.

In turn, `CS(=O)(=O)c1cccc(CNc2nc(Nc3ccc4c(c3)CCC(=O)N4)ncc2C(F)(F)F)c1` yielded a growth, % of control of 10.1%.

For the compound `CN1CCN(CCCN2c3ccccc3Sc3ccc(C(F)(F)F)cc32)CC1`, the growth, % of control was 83%.

Consider `COc1cc(F)c(F)c(Nc2ccc(I)cc2F)c1NS(=O)(=O)C1(C[C@H](O)CO)CC1`, for which the growth, % of control came to 17.2%.

`NC(=O)c1ccc(-c2nc(-c3ccc4c(c3)OCO4)c(-c3ccccn3)[nH]2)cc1` displayed a growth, % of control of 18.7%.

For `NNCCc1ccccc1`, the growth, % of control came to 96.6%.

Consider `COc1cccc2cc(-c3nc(C4CCC(C(=O)O)CC4)n4ncnc(N)c34)[nH]c12` (stereo not given), for which the growth, % of control is 9.36%.

Consider `Cn1cnc2c(F)c(Nc3ccc(Br)cc3Cl)c(C(=O)NOCCO)cc21`, for which the growth, % of control came to 97.3%.

Consider `O=C(NOC[C@H](O)CO)c1ccc(F)c(F)c1Nc1ccc(I)cc1F`, for which the growth, % of control stood at 97.2%.

In turn, `NC(=O)c1ccc(I)c([N+](=O)[O-])c1` came in with a growth, % of control of 96%.

Regarding `COc1ccc(-c2c(-c3ccc(O)cc3O)n[nH]c2C)cc1`, the growth, % of control stood at 106% [at 57.5 µM].

In turn, `Cc1ccc(N(CC2=NCCN2)c2cccc(O)c2)cc1` had a growth, % of control of 95.9%.

With `COc1ccc2c3n(c(=NC(=O)c4cccnc4)nc2c1OC)CCN3`, the growth, % of control is 3.38%.

Regarding `Cc1cc2c(F)c(Oc3ncnn4cc(OC[C@@H](C)O)c(C)c34)ccc2[nH]1`, the growth, % of control is 76.7%.

In the case of `COc1cc2c(cc1OC)CN(CCc1ccc(NC(=O)c3cccc4c(=O)c5cccc(OC)c5[nH]c34)cc1)CC2`, the growth, % of control came out at 4.23%.

Take `c1ccc([C@H]2CN3CCSC3=N2)cc1`: the growth, % of control stood at 95.1%.

For `O=C(O)CCc1ccc(NCc2cccc(Oc3ccccc3)c2)cc1`, the growth, % of control is 76.8%.

In the case of `CC(C)OC(=O)C1=CN(C(=O)c2ccc(F)c(F)c2)CC(C)(C)c2c1[nH]c1ccccc21`, the growth, % of control stood at 46.5%.

The compound `COc1ccc(C2=N[C@H](c3ccc(Cl)cc3)[C@H](c3ccc(Cl)cc3)N2C(=O)N2CCNC(=O)C2)c(OC(C)C)c1` came in with a growth, % of control of 12.4%.

The compound `CCC(C)N(C)C(=O)c1cc2ccccc2c(-c2ccccc2Cl)n1` (stereo not given) yielded a growth, % of control of 53.6%.

`CCC(=O)N[C@H]1CC[C@H](C(=O)N(C)c2ccc(-c3nc4ccccc4o3)cc2)C1` yielded a growth, % of control of 33.6%.

Consider `O=C(Nc1cccnc1)N1CCC(Cc2cccc(Oc3ccc(C(F)(F)F)cn3)c2)CC1`, for which the growth, % of control came to 5.3%.

In turn, `O=C(C1CC1)N1CC[C@@H](Cn2c(-c3ccc(-c4ccc5occc5c4)cc3)nc3cnccc32)C1` returned a growth, % of control of 21.9%.

`CCOC(=O)N1CCC(=C2c3ccc(Cl)cc3CCc3cccnc32)CC1` displayed a growth, % of control of 13.8%.

Take `CCCCNc1cc(C(=O)O)cc(S(N)(=O)=O)c1Oc1ccccc1`: the growth, % of control worked out at 84%.

With `CCN(CC)CCCC(C)Nc1nc(C)cc(Nc2ccc3nc(C)cc(N)c3c2)n1` (stereo not given), the growth, % of control was determined as 20%.

With `COc1cc(Oc2ccnc3cc(OC)c(OC)cc23)ccc1NC(=O)NC(C)c1nccs1` (stereo not given), the growth, % of control was 71.5%.

In the case of `CCCS(=O)(=O)Nc1ccc(F)c(C(=O)c2c[nH]c3ncc(-c4ccc(Cl)cc4)cc23)c1F`, the growth, % of control amounted to 15.2%.

In turn, `Cc1c(CCOc2ccc(C(=O)O)cc2)c2cc(Cl)ccc2n1C(c1ccccc1)c1ccccc1` had a growth, % of control of 63.5%.

On to `COc1cc2nccc(Oc3ccc(NC(=O)NC4CC4)c(Cl)c3)c2cc1C(N)=O`, for which the growth, % of control was 19.2%.

As for `Cc1cc(C=c2sc3nc4ccccc4n3c2=O)c(C)n1-c1ccccc1`, the growth, % of control was 424%.

The compound `CC1(C)Cc2c(-c3ccccc3)c(-c3ccc(Cl)cc3)c(CC(=O)O)n2C1` gave a growth, % of control of 82.7%.

`CCCn1c(=O)c2[nH]c(C34CC5CC3C[C@@H](C5)C4)nc2n(CCC)c1=O` showed a growth, % of control of 5.74%.

Compound `CCCC(CCC)C(=O)O` registered a growth, % of control of 111%.

Source of the values: PubChem BioAssay (NCATS).
